Our source for the AC50 and activity, negative = inhibition values is PubChem BioAssay AID1851 (National Center for Advancing Translational Sciences (NCATS), 2009).

In all, about 16,000 compounds went through this assay and about 2,600 (16%) were called active. Roughly 20% stayed inconclusive and do not appear here. Calls follow the shape of the dose curve; as a rule, active = well fitted curve in the direction sought with a large enough effect; inconclusive = small, poorly fitted or top-dose-only effect, or effect the other way; inactive = no such curve, though single readings can be large or run the other way. These entries were drawn from the full list.
% is scaled to controls: 0 for no effect and ±100 for the full control effect.

For the experiment, the target named is Cytochrome P450 2D6 (Homo sapiens) (UniProt P10635). Description: Cytochrome panel assay with activity outcomes. To be noted: recombinant CYP, pro-luciferin dealkylation, luminescence, p450-cyp2d6; series mostly up to 57.1 µM.
Chain of Cytochrome P450 2D6 (Homo sapiens) (P10635 whole entry, looked up): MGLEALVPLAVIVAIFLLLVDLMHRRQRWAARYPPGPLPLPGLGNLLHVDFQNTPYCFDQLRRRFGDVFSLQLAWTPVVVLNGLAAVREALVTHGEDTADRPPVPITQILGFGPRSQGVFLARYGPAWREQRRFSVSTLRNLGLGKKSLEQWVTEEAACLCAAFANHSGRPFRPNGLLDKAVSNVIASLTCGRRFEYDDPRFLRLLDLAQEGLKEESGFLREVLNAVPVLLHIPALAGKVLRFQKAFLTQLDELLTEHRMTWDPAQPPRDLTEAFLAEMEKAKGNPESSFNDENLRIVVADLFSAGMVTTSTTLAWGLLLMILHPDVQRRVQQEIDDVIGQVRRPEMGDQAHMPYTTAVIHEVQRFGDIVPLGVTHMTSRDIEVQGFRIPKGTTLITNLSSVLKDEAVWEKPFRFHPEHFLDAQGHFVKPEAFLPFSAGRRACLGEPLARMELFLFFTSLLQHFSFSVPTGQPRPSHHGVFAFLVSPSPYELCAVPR
Regarding `O=C(O)CN(CCN(CC(=O)O)CC(=O)O)CCN(CC(=O)O)CC(=O)O`, the AC50 (in general, the concentration giving half of the maximal activity seen) was “inactive”. On the same count and under the same terms, the result for `COCCn1c(=O)c(-c2cc(F)cc(F)c2)nc2cncnc21` reads “inactive”.

For `O=C(CSc1nc2ccccc2[nH]1)Nc1c(F)cccc1F`, the AC50 entry was “inactive”. `CC(=O)OC[C@@H]1O[C@@H](O/N=C2/C[C@@H](O)[C@@H](O)[C@@H]3[C@@H]4C(=O)N(C(C)(C)C)C(=O)[C@H]4CC[C@H]23)[C@H](OC(C)=O)[C@H](OC(C)=O)[C@@H]1OC(C)=O`: the activity, negative = inhibition is 3.1% [at 11.4 µM] (inactive).

Regarding `COc1cc(C(=O)OCC(=O)Nc2cc(C)on2)cc(OC)c1OC`, the AC50 entry is “inactive”. Still for that read-out and setting: the result for `CSc1nc(N)c2ncn([C@H]3O[C@H](COP(=O)(O)OP(=O)(O)O)[C@@H](O)[C@@H]3O)c2n1` reads “inactive”; that for `N#Cc1c(N2CCN(C(=O)c3ccccc3Cl)CC2)nc(-c2ccccc2)c2c1CCCC2`, “inactive”; that for `O=S(=O)(c1ccccc1)N1CCC2(CCN(c3ncccn3)CC2)CC1`, “inactive”.

As to `COc1cccc(-c2cncnc2NCCN2CCOCC2)c1`, the AC50 is 10 µM (active). For the compound `O=C(CCCN1CCC(O)(c2ccc(Br)cc2)CC1)c1ccc(F)cc1`, the AC50 is 3.98 µM (active).

For `Cc1ccccc1NC(=O)c1ccc(N/N=C/c2ccccc2O)c([N+](=O)[O-])c1`, the AC50 entry is “inactive”. On to `O=C(Nc1ccc(Cl)cc1)OCc1cc(-c2ccccc2Cl)on1`, for which the AC50 result is “inactive”. Take `CS(=O)(=O)Nc1cccc(-c2ccc3ncnc(NCc4cccs4)c3c2)c1`: the AC50 was 20 µM (active).

For the compound `Cc1onc(-c2c(F)cccc2Cl)c1C(=O)N[C@@H]1C(=O)N2[C@H]1SC(C)(C)[C@H]2C(=O)O`, the activity, negative = inhibition was 16.2% [at 11.4 µM] (inactive).

In the case of `O=C(NCc1ccccc1)c1ccc2c(c1)C(=O)N(CC1CCCO1)C2=O` (centres undefined), the AC50 entry was “inactive”. `BrC(c1cccc2ccccc12)c1cccc2ccccc12`: the activity, negative = inhibition was 11.2% [at 11.4 µM] (inactive).

As to `CC[N+](C)(CC)CCN1C(=O)c2ccccc2S1(=O)=O`, the activity, negative = inhibition was -3.94% [at 11.4 µM] (inactive). Consider `Cc1[nH]c2ccccc2c1CCNC(=O)c1ccc2c(c1[N+](=O)[O-])C(=O)c1ccccc1C2=O`, for which the half-maximal activity concentration (AC50) was 1.12 µM (active).

In the case of `NC(=NC1C2CC3CC(C2)CC1C3)Nc1ccc(I)cc1` (centres undefined), the AC50 is 0.0398 µM (active).

As to `COc1cccc(C(=O)N2N=C(c3cccc(OC)c3)CC2(O)C(F)(F)F)c1` (centres undefined), the AC50 result was “inactive”. The same measure, in the same setting: as for `c1cncc(CNc2ncncc2-c2cccnc2)c1`, the entry is “inactive”; as for `Cc1ccc(C(=O)Nc2ccc(N3CCOCC3)nc2)cc1`, “inactive”; as for `COc1ccc(CNc2nc(-c3ccc(C(=O)N(C)C)cc3)nc3ccccc23)c(OC)c1`, “inactive”. On the same count and under the same terms, the result for `CC1CC2=C(NC(=S)NC2c2ccc(F)cc2)/C(=C/c2ccc(F)cc2)C1` (centres undefined) reads “inactive”. `CC1(C)C(=O)C(c2ccccc2)=C2CN3C(=O)N(CCc4ccccc4)C(=O)C3(Cc3ccc(F)cc3)C=C21` (centres undefined): the AC50 result is “inactive”. Still for that read-out and setting: the result for `COCCn1c(=O)c(-c2cccs2)nc2cnc(N3CCNCC3)nc21` reads “inactive”; that for `O=C(c1cccc(F)c1)N1CCC2(CC1)CN(c1ccncc1)C2`, “inactive”. In the case of `COc1ccc2c(=O)c(-c3ccccc3)c(C)oc2c1`, the AC50 entry is “inactive”. The same measure, in the same setting: the result for `Cc1ccc(S(=O)(=O)N/N=C/c2ccc(OC3CSC3)cc2)cc1` reads “inactive”.
